Data taken from PubChem BioAssay AID588493 (Sanford-Burnham Center for Chemical Genomics, 2011).
Out of some 360,000 compounds screened, about 2,100 (0.58%) were called active.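 Rule for the calls: active = inhibition at 20 µM, scaled to each plate's controls, above about 33% (limit read from the data); inactive = the rest.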 The full list was thinned out, with actives kept by preference.

Biological target: 26S proteasome non-ATPase regulatory subunit 14 (Homo sapiens) (UniProt O00487)
Experiment: Rpn11 (PSMD14) deubiquitinase inhibitors, primary screen, biochemical, fluorescence polarization, uHTS (AID 588493)
Settings: human 26S proteasome, Ub4-pepOG fluorescence polarization; at 20 µM; hits give high values; 20S core pre-blocked with epoxomicin

Chain of 26S proteasome non-ATPase regulatory subunit 14 (Homo sapiens) (O00487 whole entry, looked up): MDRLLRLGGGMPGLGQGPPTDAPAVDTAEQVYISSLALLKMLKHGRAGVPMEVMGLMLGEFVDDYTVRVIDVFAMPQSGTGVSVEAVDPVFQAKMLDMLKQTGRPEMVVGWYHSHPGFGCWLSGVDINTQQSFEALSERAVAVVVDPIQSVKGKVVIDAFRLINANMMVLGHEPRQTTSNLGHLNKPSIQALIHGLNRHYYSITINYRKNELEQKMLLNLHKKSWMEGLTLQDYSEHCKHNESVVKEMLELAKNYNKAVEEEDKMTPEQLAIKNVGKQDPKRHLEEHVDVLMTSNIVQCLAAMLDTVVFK

Compound	inhibition
O=C1C=C(c2cccc(Cl)c2O)C[C@@H](c2ccc(F)cc2)C1	-0.6% (inactive)
Cc1ccc(C2CCN(C(=S)Nc3cccc(Cl)c3)C2)cc1 (configuration not stated)	-2.1% (inactive)
CCN1CCCC1CNC(=O)c1cc2cc(OC)c(OC)cc2[nH]1 (configuration not stated)	-10.4% (inactive)
O=C(c1cccnc1)N(c1cc2sc(=O)oc2c2ccccc12)S(=O)(=O)c1ccccc1	2.8% (inactive)
CCCCCOc1ccc(/C=C/C(=O)NCCc2nc3ccccc3[nH]2)cc1OC	-4.2% (inactive)
COc1ccc2[nH]c3c(C)c4cc[n+](C)cc4c(C)c3c2c1	88.8% (active)
C=CC(=O)Nc1ccc(Nc2ccnc(Nc3ccc(N4CCN(C)CC4)cc3)n2)cc1	66.1% (active)
COc1ccc(-c2ccnc(SCC(=O)N3CCOCC3)n2)cc1	-4% (inactive)
COc1cccc(NC(=O)C2(C)CCN2C(=O)CCC2CCCC2)c1 (configuration not stated)	-22.2% (inactive)
O=C(Nc1ccc(N2CCCC2=O)cc1)c1cncc(Br)c1	-4.8% (inactive)
Cc1ccc2[nH]c(=O)c(COC(=O)c3ccccn3)cc2c1	-5.9% (inactive)
Cc1cc(C)c2c(=O)[nH]c(SCC(=O)Nc3ccc(Br)cc3)nc2n1	2.1% (inactive)
CC1(c2ccccc2)NC(=O)N(CC(=O)N2CC(=O)Nc3ccccc32)C1=O (configuration not stated)	-0.8% (inactive)
CC(C)(C)NC(=O)CSc1nnc(NC(=O)CCc2ccccc2)s1	2.2% (inactive)
CN(C)CCOc1cccc(Br)c1	-7.4% (inactive)
O=C(Nc1ccc(-c2nnc(-c3ccccc3)o2)cc1)c1ccc(Br)o1	56.9% (active)
CCn1c(-c2cc(OC)ccc2OC)csc1=Nc1c(C)n(C)n(-c2ccccc2)c1=O	1.2% (inactive)
O=C(CNC(=O)c1cccnc1)N/N=C/c1cc(Br)c(O)c(Br)c1	-14.1% (inactive)
N#CCC(=O)Nc1ccc(C(=O)OCC(=O)Nc2sc3c(c2C#N)CCCC3)cc1	39.6% (inactive)
COc1ccc(NC(=S)N2CCC(NC(=O)c3cccc(F)c3)CC2)cc1	6.4% (inactive)
CC(C)CC1C(=O)N(Cc2cn(CC3CCCCC3)nn2)CCS(=O)(=O)N1Cc1ccc(-c2ccc(Cl)cc2)cc1 (configuration not stated)	-2.7% (inactive)
O=C(CCS(=O)(=O)c1ccc(Br)cc1)NCCc1ccc(Cl)cc1	-2.9% (inactive)
COc1ccc(CCNC(=O)CCNS(=O)(=O)c2cc(Br)cnc2N)cc1OC	0.1% (inactive)
Cc1cc(OCCOc2cccc3cccnc23)c(C)cc1Cl	-1.8% (inactive)
Cc1c(-c2ccccc2)cn2c1-c1ccc(C)n1CC2	44.5% (active)
CC(C)c1ccc(C=NNc2ccc([N+](=O)[O-])cn2)cc1	3.1% (inactive)

Compound	inhibition
CCN(CC)C(=O)CSc1nc2ccccc2n1CC(=O)N1CCN(c2ccccc2OC)CC1	34.8% (active)
CCN(C(=O)COc1ccc(C(=O)c2ccccc2)cc1)c1ccccc1	-0.2% (inactive)
CN(C(=O)c1c(Cl)cnn1C)C12CC3CC(CC(C3)C1)C2	0.7% (inactive)
CC(C)Oc1ccc(/C=C(\NC(=O)/C=C/c2ccco2)C(=O)NCCc2nc3ccccc3[nH]2)cc1	53.9% (active)
Cc1ccc(NC(=O)NNC(=O)c2sccc2-n2cccc2)cc1	-1.9% (inactive)
O=[N+]([O-])c1cc(S(=O)(=O)Nc2cccc(Cl)c2)ccc1N=Nc1c(O)[nH]c2ccccc12	-18% (inactive)
CC(C)=CCN1CCN(CCCc2ccccc2)CC1CCO (configuration not stated)	-5% (inactive)
Cc1ccc(OCC(=O)NCCCNC(=O)c2cccnc2)cc1C	0.1% (inactive)
O=C(NCc1ccccc1)[C@H]1C[C@@H]1[C@H](NP(=O)(c1ccccc1)c1ccccc1)c1ccccc1	9.5% (inactive)
CCOC(=O)CSc1nnc(CNC(=O)Cc2ccccc2)n1-c1ccccc1OC	0.1% (inactive)
CCOc1ccc(-n2c(O)c(/C=N/Nc3nnc(C)c(=O)[nH]3)c3ccccc3c2=O)cc1	36.2% (active)
NC(=O)COc1ccc(/C=N/NC(=O)C2CCCN2S(=O)(=O)c2ccc(Cl)cc2)cc1 (configuration not stated)	-4.1% (inactive)
COc1ccc(-c2cn(-c3ccc(C)cc3)c(=O)n2CC(=O)Nc2ccc(OC)c(OC)c2)cc1	6.4% (inactive)
COc1ccc(C2c3[nH]c4ccccc4c3C[C@H]3C(=O)N(CC(C)C)CC(=O)N23)c(OC)c1 (some centres not stated)	-8.2% (inactive)
CCOc1cc(/C=C2\SC(N3CCCCC3)=NC2=O)ccc1O	46.9% (active)
CCOc1ccc(C(=O)Nc2ccc(S(=O)(=O)NCC3CCCO3)cc2)cc1OCC (configuration not stated)	-3.2% (inactive)
CCc1ccc(-c2cc(C(=O)NCc3ccco3)c3ccccc3n2)s1	40.1% (active)
O=C(Cc1ccc(F)cc1)N1CCN=C1SCc1cccc([N+](=O)[O-])c1	3% (inactive)
CCCC1C(c2ccccc2)C(C#N)(C#N)C2(C#N)CC1(N)NC2=O (configuration not stated)	3% (inactive)
Cc1c(N=Nc2ccc(N(C)C)cc2)c(=O)n(-c2ccccc2)n1C	67.4% (active)
O=C(N1CCOCC1)N1CCOCC1	-1.2% (inactive)
C/C(=N/NS(=O)(=O)c1ccccc1)c1ccc(NC(=O)C(F)(F)F)cc1	-2% (inactive)
CC1Cc2ccccc2N1S(=O)(=O)c1cccc(C(=O)NCC(c2ccco2)N2CCCC2)c1 (configuration not stated)	5.2% (inactive)
CCS(=O)(=O)c1ccc(-c2cccc(NC(=O)c3ccc(Br)o3)c2)nn1	-4.8% (inactive)
COC(=O)c1c(NC(=O)CCN2CCOCC2)sc2c1CCCC2	6.6% (inactive)
CC(=O)CSc1nc(CCc2ccccc2)c(C#N)c(=O)[nH]1	-4.6% (inactive)
